Reference: PubChem BioAssay AID449762 (Southern Research Specialized Biocontainment Screening …, 2010)
Out of some 330,000 compounds screened, about 1,900 (0.58%) were called active. Not shown: some 4% with an inconclusive outcome. Not all results are given here. Potency and affinity values are given separately. A number with no mark means an inactive call. Rule as the data show it: inconclusive = inhibition above about 70% without an active follow-up result; inactive = below that.

Test: M. tuberculosis growth inhibition, HTS (AID 449762);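 also: bacterial growth assessed after seven days of incubation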
Details: M. tuberculosis H37Rv growth inhibition, 7H9 media; at 25 µM; stronger effect = higher value

| SMILES | inhibition [%] |
| --- | --- |
| COc1ccc(C2NCc3ccccc3-n3cccc32)cc1 (stereo not drawn) | -8.78 |
| N#Cc1ccc(C(=O)NCCCSc2ccccc2)cc1 | -3.48 |
| CCC(C)N1CC(=O)N2C(c3ccc(OC)cc3OC)c3[nH]c4ccccc4c3C[C@H]2C1=O (stereo partly drawn) | 6.67 |
| CCOc1ccc(OCCC(=O)OCC(=O)NC2CCCC2)cc1 | 4.34 |
| CCCn1c(C(C)Nc2nc(-c3ccc(C)cc3)cs2)nc2cc(Cl)c(N3CCCCC3)cc21 (stereo not drawn) | 44.2 |
| COc1ccc(-c2csc(NC(C)c3nc4cc(Cl)c(Cl)cc4n3CCCO)n2)cc1 (stereo not drawn) | 35.7 |
| Cc1ccc(CN2CCC(c3cc(-c4cccs4)n[nH]3)CC2)cc1 | 42.8 |
| COc1ccc(-c2cc(C3CCN(Cc4ccc([N+](=O)[O-])cc4)CC3)[nH]n2)cc1 | 39.6 |
| COc1ccc(OC)c(-c2cc(C3CCN(C(=O)OC(C)(C)C)CC3)[nH]n2)c1 | -1.26 |
| CC(C)(C)OC(=O)N1CCC(c2cc(-c3cccs3)n[nH]2)CC1 | 10.2 |
| COc1ccc(-c2cc(C3CCN(CC(O)C(F)(F)F)CC3)[nH]n2)cc1 (stereo not drawn) | 7.78 |
| CCOC(=O)CN1CCC(c2cc(-c3ccc(Cl)cc3)n[nH]2)CC1 | 0.17 |
| CCCCCOc1ccc(CSc2ncn[nH]2)cc1 | 29.4 |
| COc1cccc(CN2C(=O)C(C)Oc3ccccc32)c1 (stereo not drawn) | -3.69 |
| O=C(CSc1nncc2ccccc12)N1CCOCC1 | -0.48 |
| O=C1COc2ccc(S(=O)(=O)CCC(=O)N3CCN(c4ccccc4)CC3)cc2N1 | -9.62 |
| O=C(NCCN1CCOCC1)c1ccc(Cl)nc1Cl | -1.1 |
| CN(CCOc1ccccc1)Cc1nc2cc(Cl)ccc2c(=O)[nH]1 | 58.8 |
| CC(c1nc2ccccc2c(=O)[nH]1)N(C)c1ccc2ccccc2c1 (stereo not drawn) | -13.1 |
| CCC(Sc1nc(C)cc(=O)[nH]1)C(=O)Nc1ccc(Cl)cn1 (stereo not drawn) | -1.49 |
| COc1ccc(CCN(C(=O)c2cccc(F)c2)C2CC(=O)N(c3ccc(OC)cc3)C2=O)cc1 (stereo not drawn) | 2.05 |
| CCN(CC(=O)Nc1c(F)cccc1F)C(=O)CCCc1nc2ccccc2c(=O)[nH]1 | 5.24 |
| Cc1cccc(CCNC(=O)CC2C(=O)NCCN2CC2CCCCC2)n1 (stereo not drawn) | 0.82 |
| CCOC(=O)c1c(NC(=O)CSc2nc3ccccc3[nH]2)sc2c1CC(C)(C)NC2(C)C | 35.9 |

| SMILES | inhibition [%] |
| --- | --- |
| CCOC(=O)c1c(NC(=O)CSc2ncccn2)sc2c1CC(C)(C)NC2(C)C | 8.68 |
| O=C(O)CC(Cc1ccc(Cl)cc1)C(=O)NCc1ccccc1 (stereo not drawn) | -1.83 |
| O=C(O)c1cnn(-c2nc(-c3cccc(F)c3)cs2)c1C(F)(F)F | -9.37 |
| CCCNC(=O)c1ccccc1NC(=O)Nc1ccccc1C | -3.01 |
| COc1ccc2cc1Oc1ccc(cc1)C[C@H]1c3cc(c(OC)cc3CCN1C)Oc1c(OC)c(OC)cc3c1[C@H](C2)N(C)CC3 | -2.74 |
| COc1ccc2cc1Oc1ccc(cc1)CC1c3c(cc(OC)c4c3Oc3cc5c(cc3O4)CCNC5C2)CCN1C (stereo not drawn) | 2.26 |
| COc1ccc(NC(=O)C2CCCO2)cc1Cl (stereo not drawn) | 55.9 |
| COc1cc(C(=O)NCCOc2ccc(Cl)cc2)ccc1OCc1c(C)noc1C | -3.72 |
| CCCC(=O)Nc1ccc2c(c1)nc(CN1CCCC1)n2C | -1.98 |
| Cc1cc(C)n2nc(C(=O)OC(C)C(=O)c3ccccc3)nc2n1 (stereo not drawn) | 7.53 |
| Cc1ccc(-c2cc(C(=O)NCCCn3ccnc3)c3cc(Br)ccc3n2)o1 | 4.01 |
| O=C(NCCCn1ccnc1)c1cc(-c2cccnc2)nc2ccc(Br)cc12 | 4.38 |
| COc1ccc(OCC(O)Cn2c(N)nc3c2c(=O)[nH]c(=O)n3C)cc1 (stereo not drawn) | -6.1 |
| Cc1cc(C(=O)Nc2sc3c(c2C#N)CCC(C(C)(C)C)C3)no1 (stereo not drawn) | -1.37 |
| CC1CCc2sc(-c3n[nH]c(=S)o3)cc2C1 (stereo not drawn) | 4.83 |
| Cc1[nH]c(C(=O)N/N=C/c2ccc(C(=O)O)cc2)c(C)c1C(=O)N/N=C/c1ccc(C(=O)O)cc1 | 2.47 |
| CCOC(=O)N1c2ccccc2Sc2ccccc21 | 10.8 |
| N/C(=N\OC(=O)N1c2ccccc2Sc2ccccc21)c1ccc(Br)cc1 | -4.44 |
| O=C(O)C(Cc1cnc[nH]1)NS(=O)(=O)c1ccc(Cl)cc1 (stereo not drawn) | 0.91 |
| CN1CCN(C(=S)c2ccc(N(C)C)cc2)CC1 | -4.96 |
| O=[N+]([O-])c1cccc(/C=N/Nc2nccnc2Cl)c1 | -0.09 |
| COc1ccc(CN2CCC(N3CC(C)OC(C)C3)CC2)c(OC)c1 (stereo not drawn) | 1.06 |
| COc1cc(-c2ccc3oc(-c4ccsc4)c(C#CC4(O)CCCCC4)c3c2)cc(OC)c1OC | 51.2 |
| CCn1nnc2c(=O)oc3ccccc3c21 | 28.6 |

| SMILES | inhibition [%] |
| --- | --- |
| CC(C)n1nnc2c(=O)oc3ccccc3c21 | 48 |
| CC1CC(C)CN(C(=O)Cn2nnc(-c3ccc(Br)cc3)n2)C1 (stereo not drawn) | 2.83 |
| CCOC(=O)Cn1c(C)cc(=O)c2cccc(C)c21 | 16.2 |
| CCOC(=O)Cn1c(=O)cc(C)c2cccc(C)c21 | 57.9 |
| COc1ccc(CC(=O)NCc2nnc(SCC(=O)Nc3ccccc3)n2C)cc1 | 4.29 |
| O=C(NCC(=O)N1CCN(c2ccccc2O)CC1)c1ccccc1 | 7.74 |
| CCCCCCC1CC(CCc2nc(=S)[nH][nH]2)C(=O)O1 (stereo not drawn) | -0.55 |
| O=C(NCC1CCCCC1)c1cccc([N+](=O)[O-])c1 | 4.44 |
| COC(=O)c1cc(C(=O)NCC2CCCCC2)cc([N+](=O)[O-])c1 | -5.46 |
| CCOC(=O)C1(CC2CC2)CCN(Cc2cc(Cl)c(O)c(OC)c2)CC1 | -1.14 |
| CCCCn1c(=O)c(C(=O)NCc2ccc(Cl)cc2)c(O)c2ccccc21 | 13 |
| O=[N+]([O-])c1cc(C(F)(F)F)cc([N+](=O)[O-])c1N1CCCNCC1 | -2.74 |
| Cc1ccc(N=Nc2ccc(O)c3ncccc23)cc1 | 63.9 |
| COc1ccc(N=Nc2ccc(O)c3ncccc23)cc1 | 64.2 |
| COc1ccc(OCCNC(=O)CCCO)cc1 | -4.06 |
| Cc1ccsc1/C=N/NC(=O)c1ccc(Cn2cc(Br)cn2)o1 | -7.92 |
| O=C1Nc2cc(C(=O)NCC3CCCO3)ccc2S/C1=C/c1ccccc1F (stereo not drawn) | 2.49 |
| COc1ccc(-c2csc(/C(C#N)=C\c3ccc(OC)c([N+](=O)[O-])c3)n2)cc1 | 11.1 |
| COc1ccc(-c2csc(/C(C#N)=C\c3cccc([N+](=O)[O-])c3)n2)cc1 | 9.75 |
| C#CC[N+]1(CC#Cc2ccc(C)cc2)CCCCC1 | 6.8 |
| Cc1ccc(C#CC[N+]2(C)CCCCC2)cc1 | -6.71 |
| Cc1ccc(/C=N/Nc2nnc(Cc3ccccc3)c(=O)[nH]2)o1 | 0.24 |
| CCOc1ccc(-c2cc(N)n(S(=O)(=O)c3cccc4nsnc34)n2)cc1 | -2.37 |
| O=C(NCC(c1ccco1)N1CCOCC1)C1CCCCC1 (stereo not drawn) | 1.93 |

| SMILES | inhibition [%] |
| --- | --- |
| Cn1cnc([N+](=O)[O-])c1Sc1ncnc2nc[nH]c12 | 3.96 |
| O=C(CSc1ncnc2nc[nH]c12)c1ccc([N+](=O)[O-])cc1 | -8.27 |
| COc1ccccc1C(=O)NC(=O)COC(=O)c1nc2nc(C)cc(C)n2n1 | -0.8 |
| CCc1cc2c(=O)c(-c3nc4ccccc4n3C)c(C(C)C)oc2c(CN2CCN(C)CC2)c1O | 3.5 |
| CCOc1ccccc1NC1=C(Cl)C(=O)N(c2ccc(OC)cc2)C1=O | -6.27 |
| COc1ccc(N2C(=O)C(Cl)=C(Nc3ccccc3OC)C2=O)cc1 | -3.72 |
| O=S(=O)(c1ccc2ccccc2c1)N1CCN(CCO)CC1 | 4.19 |
| Cc1ccc(S(=O)(=O)N(CC(=O)c2ccc(Cl)cc2)C(=O)N2CCN(C)CC2)cc1 | -5.16 |
| COc1cccc(CC(NC(C)=O)C(=O)NC2CCN(S(=O)(=O)c3cccc4ccccc34)CC2)c1 (stereo not drawn) | 1.8 |
| COC(=O)c1ccc(NC(=O)CSCc2ccccc2C)cc1 | 21.9 |
| Cc1cccc(C)c1OCc1cc(C(=O)N2CCN(c3ccccc3)CC2C)no1 (stereo not drawn) | 61.7 |
| CCOc1ccccc1N1CCN(C(=O)c2cn(CC3CCCCC3)nn2)CC1 | 53.5 |
| Cc1ccnc(NC(=O)c2ccc(Cl)c(NC(=O)c3ccccc3C)c2)c1 | -1.18 |
| O=C(Nc1ccon1)Nc1cccc(Cl)c1Cl | -8.3 |
| Cc1cc(C(=O)Nc2nc3ccc(S(C)(=O)=O)cc3s2)c(C)o1 | -11.6 |
| Cc1ccc2cc(C(c3nnnn3CC3CCCO3)N3CCc4ccccc4C3)c(=O)[nH]c2c1 (stereo not drawn) | 11.1 |
| NS(=O)(=O)c1ccc(N=Nc2ccc(O)c3ncccc23)cc1 | -1.88 |
| Nc1ccc(N=Nc2ccccc2)c2ccccc12 | -11.4 |
| CCCC(=O)Nc1nnc(S(=O)(=O)N(CC)c2ccc(OC)cc2)s1 | 6.35 |
| O=c1[nH]c2ccccc2nc1Cc1ccc([N+](=O)[O-])cc1 | 1.98 |
| Cc1nn(C(C)C(=O)N2CCCC2)c(=O)c2nn(-c3ccccc3)c(C)c12 (stereo not drawn) | 4.45 |
